# Source: PubChem BioAssay
# An excerpt weighted towards active compounds, which were near 4.7% of everything screened.
# S2 tox: Viability Counterscreen for Primary qHTS for Inhibitors of ATXN expression; S2 cells (HEK-293 line with an ATXN2-luciferase reporter) viability, CellTiter-Fluor protease fluorescence, 24 h; 0.49% of 400,000 active; Potency, µM (series often up to 56.7 µM), hits mostly cytotoxic; also: nearly all actives have a fitted effect of over 40% in size
# DRD3 agonist: qHTS of D3 Dopamine Receptor Agonist: qHTS; D(3) dopamine receptor (Homo sapiens), P35462; D3R DiscoveRx beta-arrestin cells, luminescence, 90 min; max activation, %; 0.58% of 410,000 active; in the data active = max activation above about 30%
# Target sequence (P35462 whole entry, looked up): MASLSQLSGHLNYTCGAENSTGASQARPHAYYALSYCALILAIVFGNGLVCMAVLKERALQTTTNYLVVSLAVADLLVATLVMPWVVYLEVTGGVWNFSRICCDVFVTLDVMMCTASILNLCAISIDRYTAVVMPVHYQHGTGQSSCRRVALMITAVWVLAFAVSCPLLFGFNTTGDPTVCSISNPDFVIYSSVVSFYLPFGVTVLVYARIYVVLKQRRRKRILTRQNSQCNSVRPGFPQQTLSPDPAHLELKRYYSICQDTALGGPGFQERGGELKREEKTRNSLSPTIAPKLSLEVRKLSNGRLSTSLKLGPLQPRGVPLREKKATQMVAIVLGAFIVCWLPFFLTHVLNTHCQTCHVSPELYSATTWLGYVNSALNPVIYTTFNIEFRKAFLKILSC
#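 Agonist mode: compounds and dopamine controls were applied to plated cells for 90 min at 37 degrees C after an overnight attachment at 1500 cells/well. Luminescent read-out followed 30 - 60 minutes at room temperature with DiscoveRx detection reagent.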
# TGFb SMAD3 inh: qHTS for Inhibitors of TGF-b; HepG2 CAGA-GFP TGF-b/SMAD3 reporter, GFP fluorescence, 18 h; TGF-beta stimulated, 500 pg/mL final; Potency, µM (titrated, usually from 46.1 µM), most hits filed as inhibitors; 1.2% of 410,000 active; AID 588855, 2011; also: nearly all actives have a fitted effect of over 65% in size
#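 Per well, imaged GFP fluorescence of HEPG2 CAGA-GFP cells gives the signal; cells get compound, then TGF-beta (500 pg/mL final), 18 h at 37 degrees C; %Activity versus -TGF-beta and +DMSO controls.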
# D3 antag: qHTS of D3 Dopamine Receptor Antagonist: qHTS; 2.5% of 360,000 active; AID 652054, 2013; max response, negative = inhibition, %; D(3) dopamine receptor (Homo sapiens), P35462; D3R cells, DiscoveRx beta-arrestin luminescence, antagonist mode; active compounds read low; in the data active = max response below about -50%; inconclusive = no clear call, values can overlap the other calls
#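 Cells plated overnight at 1500 cells/well, then exposed to library compounds with dopamine controls for 90 minutes at 37 degrees C. DiscoveRx reagent added for 30–60 minutes at room temperature; luminescence read, quantitative HTS format.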
# ATXN2 expr inh: Primary qHTS for Inhibitors of ATXN expression | Potency, µM (series often up to 57 µM), usual class: inhibitors | HEK-293 ATXN2-luciferase reporter, luminescence, 24 h | AID 1745845, 2022 | 0.72% of 360,000 active; also: nearly all actives have a fitted effect of over 55% in size
#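 qHTS (up to 57 uM final) was run with 24 h compound exposure of reporter cells at 37 °C. Each well was multiplexed: SteadyGlo luminescence measured ATXN2-luciferase expression after a fluorogenic Gly-Phe-AFC viability readout (25 uM final).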
# HepG2 viability: qHTS for Inhibitors of TGF-b: Cytotox Counterscreen | HepG2 CAGA-GFP viability, ATP luminescence, 18 h | Potency, µM (series often up to 46.1 µM), most hits filed as cytotoxic | 0.76% of 410,000 active
#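 HepG2 CAGA-GFP cells (1000/well, DMEM with 1% FBS) received compound, then TGF-beta at 500 pg/mL final, and were incubated 18 hours at 37 degrees C. Viability was read by CellTiter-Glo luminescence. Media-only wells were set as complete cell-killing and DMSO as no toxicity.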
# Numbers stand for hits; - = inactive; ? = inconclusive; . = not tested or not shown. Unless noted, calls follow the shape of the dose curve; as a rule, active = well fitted curve in the direction sought with a large enough effect; inconclusive = small, poorly fitted or top-dose-only effect, or another doubt; inactive = no such curve, though single readings can be large; an effect the other way counts as inactive or inconclusive.
SMILES,S2 tox,DRD3 agonist,TGFb SMAD3 inh,D3 antag,ATXN2 expr inh,HepG2 viability
CCc1nc2ccc(C(=O)N(CC)CCN(C)C)cn2c1N(C)Cc1cccs1,-,-,-,-,-,-
O=C(COC(=O)C1CCN(S(=O)(=O)c2cccc3cccnc23)CC1)c1ccc(F)cc1,-,-,-,-52.4,-,-
Cc1ccccc1NC(=O)c1ccc([N+](=O)[O-])o1,-,-,16µM,-,-,-
CCOc1ccc(C)cc1-n1nc2ccccc2n1,-,-,-,-,?,-
Cc1cc(NC(=O)c2ccoc2C)ccc1Br,-,-,16µM,-,-,-
COc1ccc(N2CCN(CC(O)COc3ccc(C)cc3C)CC2)cc1 (configuration not stated),-,-,?,-,-,-
COC(=O)C[C@H]1c2cc(C(F)(F)F)ccc2S(=O)(=O)N1Cc1ccc(OC)cc1,-,48,-,-,-,-
CN(C)CCNC(=O)c1cccc2ccc(-c3ccc(-c4ccccc4)cc3)nc12,27µM,-,-,-,-,-
CCCCN(CCCC)S(=O)(=O)c1ccc(C(=O)Nc2nnc(CSC)o2)cc1,-,-,?,-113,?,-
Cc1[nH]n2c(=O)cc(C(C)C)nc2c1-c1ccccc1,?,-,-,-,-,-
Cc1ccc(OCC(=O)c2cc(C)n(-c3ccccc3)c2C)c([N+](=O)[O-])n1,-,-,?,-,3.2µM,-
Cc1cccc2sc(N(CCCN(C)C)C(=O)COc3ccccc3)nc12,.,-,.,.,.,-
Cc1ccccc1NC(=O)CSc1n[nH]c(-c2ccccn2)n1,?,-,-,-,22µM,-
Brc1cccc(OCCN2CCCCC2)c1,-,-,-,-92,-,-
COc1ccc(NC(=O)CCN2CCOCC2)c(OC)c1,-,-,?,-,-,-
COc1ccc(C(CNC(=O)COc2ccc(C)c(C)c2)N2CCCCC2)cc1 (configuration not stated),-,-,?,-100,-,-
CN1CCN(C(=O)c2cc3sccc3n2CC(=O)c2ccccc2)CC1,?,-,-,-61.8,-,-
COC(=O)C1=C(C)NC(C)=C(C(=O)OCCc2ccc(N3CCN(C(c4ccccc4)c4ccccc4)CC3)cc2)C1c1cccc([N+](=O)[O-])c1 (configuration not stated),-,.,.,.,-,.
CCOC(=O)C(c1ccccc1)N1CCN(c2ccc(OC)cc2)CC1 (configuration not stated),-,-,-,-,-,-
Cc1ccccc1S(=O)Cc1ccc(C(=O)NC2CCCCCC2)o1 (configuration not stated),-,-,?,.,-,-
O=C1CCC[C@@H]2CC(Nc3ccccc3)C[C@@H]3CCN1[C@H]23 (some centres not stated),.,.,-,.,.,-
COc1ccc(O)c(CN2CCOc3c(cc(-c4cccc(OC)n4)cc3OC)C2)c1,-,.,.,.,.,.
Cn1c(=O)[nH]c(=O)c2[nH]c(CN3CCN(Cc4ccccc4)CC3)nc21,-,-,-,-,-,-
Cc1ccnc2c1ccc1c(C)ccnc12,.,-,4.5µM,-100,5.3µM,16µM
CCOc1ccc(CCNC(=O)Cn2c(C)c3cnn(-c4ccccc4)c(=O)c3c2C)cc1,-,-,-,.,-,-
SMILES,S2 tox,DRD3 agonist,TGFb SMAD3 inh,D3 antag,ATXN2 expr inh,HepG2 viability
COC(=O)CN1C(c2ccccc2)=Nc2ccc(Cl)cc2C1c1ccccc1 (configuration not stated),.,-,-,-56,.,-
COCCCNC(=O)CC(NS(=O)(=O)c1ccc(C)cc1)c1ccco1 (configuration not stated),-,-,?,-58,-,-
CC(C)C(N)c1csc(Nc2cc(Oc3ccccc3)ncn2)n1 (configuration not stated),?,-,-,-,-,-
O=C(Oc1oc(-c2ccco2)nc1C=Nc1ccccc1)c1ccoc1,-,-,-,?,-,-
O=C(CSc1n[nH]c(-c2ccccn2)n1)Nc1cccc(Cl)c1,-,-,?,-,10µM,-
CCN(CC)CCOC(=O)c1ccc(NC(=O)c2nn(-c3ccc(C)cc3)c(=O)c3c2c2ccccc2n3C)cc1,.,-,4.47µM,.,.,3.55µM
Cc1ccc(Nc2c(-c3cc(Br)ccc3F)nc3cc(C)ccn23)cc1,-,-,-,.,-,-
N#Cc1c[nH]n2c(NC3CCCC3)c(-c3cccc(Br)c3)nc12,-,-,?,.,-,-
O=C(c1cc(-c2ccccn2)nc2c(Cl)cccc12)N1CCN(C(=O)C2CCCO2)CC1 (configuration not stated),-,-,-,-50.7,-,-
CC1CN(C(=O)CCC(=O)Nc2cc(F)ccc2F)c2ccccc2S1 (configuration not stated),.,-,-,.,.,-
COc1ccc(-c2nc(-c3ccc(NC(=O)c4ccc(Br)o4)cc3)no2)cc1OC,18µM,38,?,-,?,-
COc1ccc2nc(NC(=O)CN3C(=O)NC4(CCCCC4)C3=O)sc2c1,?,-,-,-,-,4.47µM
Cc1cccc(NC(=O)Cn2nnc(C(=O)NCc3cccs3)c2N)c1,-,-,-,.,-,-
Cc1ccccc1CNC(=O)CN1CCSc2ccccc21,-,-,-,.,-,-
COC(=O)C[C@@H]1C=C[C@H](NC(=O)Cc2ccccn2)[C@@H](CO)O1,.,30.1,.,-,.,.
O=C(NN1C(=O)NC2(CCCCC2)C1=O)c1ccc(-c2ccc([N+](=O)[O-])cc2)o1,-,-,-,-,-,-
C=CCn1c(SCC)nc2ccccc2c1=O,.,.,-,.,.,-
